Our source for the growth values is PubChem BioAssay (NCI).

The panel holds about 83,000 compounds, 20% with a hit somewhere; the sample as a whole holds those more often.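 Testing used 96-well plates and a 48-hour single-concentration exposure. Example: -40 means 40% of the starting cells died.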 A number with no mark means an inactive call. Activity calls are given as the source filed them. Rule for the calls: active = growth percent below 10; inactive = the rest.

Holding throughout (assay): NCI-60 one-dose screen, 48 h (100 = growth as untreated, 0 = no growth, -100 = all killed)
Holding throughout (settings): 10 µM unless noted

Assay [1] has as its system NCI-H23 lung.
For assay [2], the system named is NCI-H226 lung.
Assay [3] concerns NCI-H322M lung.
In assay [4] the test system is HOP-62 NSCLC.
Assay [5] deals with NCI-H460 lung.
Assay [6] has as its system HOP-92 NSCLC.
Assay [7] relates to NCI-H522 lung.
Assay [8] has as its system A549/ATCC NSCLC.
Assay [9] deals with 786-0 renal.
In assay [10] the test system is COLO 205 colon.
Assay [11] relates to DU-145 prostate.
In assay [12] the test system is K-562 leukemia.
The subject of assay [13] is MALME-3M melanoma.
Assay [14] relates to MDA-MB-231 breast.
Assay [15] relates to RXF 393 renal.
Assay [16] deals with SF-268 CNS.
Assay [17] has as its system SF-295 CNS.
The test system of assay [18] is SF-539 CNS.
Assay [19] deals with UACC-257 melanoma.
Assay [20] concerns M14 melanoma.

Consider `COc1ccc(C2C(C#N)=C(N)Oc3c2sc2c(F)cccc32)cc1` (stereo not given), for which the growth was 34.6% in [1]; 76% in assay [2]; 50% in assay [3]; 22.9% in assay [4]; 11.6% in [5]; 41.7% in assay [6]. In addition, the growth in assay [7] is 6.47% (active); in [8] it was 36.7%; in [9], 29.4%; in [10], 5.98% (active); in assay [11], 17.3%; in assay [12] it was 9.11% (active). Further, the growth in assay [13] is 65.4%; in [14], 41%; in [15] it was -8.26% (active); in assay [16], 42.6%; in assay [17], 20.2%; in assay [18] it was 1.03% (active). For the same compound, the values for the growth in assay [19] and in [20] were 64.9% and -15.6% (active), respectively.
`Cc1cccc(C)c1NC(=O)CSC(=S)N1CCCCC1`: the growth is 88.7% in [1]; 109% in [2]; 82.7% in assay [3]; 107% in assay [4]; 106% in [5]; 107% in assay [6]. In addition, the growth in [7] is 92%; in [8], 101%; in assay [9], 92.6%; in assay [10], 109%; in [11], 108%; in assay [12] it was 87.5%. For the same compound, the growth in [13] was 88.4%; in assay [14], 119%; in assay [15] it was 111%; in assay [16] it was 96%; in assay [17], 101%; in [18], 99.5%. Besides, the growth in [19] and in assay [20] was 102% each time.
Regarding `CCCCC[C@H]1C/C=C2/C(=O)C(Cl)=C[C@@H]2C/C=C\CCCC(=O)O1`, the growth in [1] is -34.5% (active); in assay [2], -32.7% (active); in assay [3], -74.2% (active); in assay [4], -36.7% (active); in [5], -16.6% (active); in assay [6], -48.9% (active). For the same compound, the growth in assay [7] was -73.1% (active); in [8], -35.6% (active); in assay [9] it was -73.4% (active); in [10] it was -63.1% (active); in assay [11] it was -83.1% (active); in assay [12], 2.39% (active). For the same compound, the growth in assay [13] was -35.2% (active); in assay [14] it was -10.7% (active); in [15] it was -90.9% (active); in assay [16] it was -37.1% (active); in assay [17], -35% (active); in assay [18], -76.7% (active). Further, the growth is -53.3% (active) in [19] and -52.8% (active) in [20].
With `N=C(N)c1ccc(-c2ccc(-c3cc(F)cc(F)c3)o2)nc1`, the growth in assay [1] was 87.8%; in assay [2], 86.6%; in assay [3], 96.4%; in assay [4], 78.4%; in [5], 99.4%; in assay [6], 59%. Besides, the growth in assay [7] is 99.1%; in assay [8], 94.8%; in assay [9], 95.6%; in assay [10], 63.4%; in assay [11], 104%; in [12], 15.9%. The growth in assay [13] is 97.3%; in assay [14], 78.3%; in assay [15], 75.2%; in assay [16], 90.8%; in assay [17] it was 95.9%; in [18] it was 88.4%. For the same compound, the growth was 115% in assay [19] and 94.7% in assay [20].
Take `Cc1nc([P+](c2ccccc2)(c2ccccc2)c2ccccc2)c(Sc2sc(-c3ccccc3)nc2[P+](c2ccccc2)(c2ccccc2)c2ccccc2)o1`: the growth is 3.75% (active) in assay [1]; 47.6% in assay [2]; 28.2% in [3]; 9.57% (active) in assay [4]; 3.38% (active) in assay [5]; -18.9% (active) in [6]. The growth was 3.53% (active) in assay [7]; 11.5% in [8]; 20.2% in assay [9]; -43.4% (active) in assay [10]; 19.7% in assay [11]; 9.67% (active) in [12]. Moreover, the growth in [13] was 6.38% (active); in assay [14] it was 14.2%; in assay [15], 26.7%; in [16], 18.2%; in assay [17], 1.87% (active); in assay [18], 22.3%. For the same compound, the growth was 8.5% (active) in [19] and 15.5% in [20].
Consider `COc1ccc(NC(=S)N/N=C/c2ccccc2SSCCC(=O)OC[C@H]2O[C@H](O)[C@H](O)[C@@H](O)[C@@H]2O)cc1`, for which the growth in assay [1] was 67.2%; in assay [2], 88.2%; in assay [3] it was 52.5%; in [4] it was 45.8%; in [5] it was 26.6%; in assay [6], 104%. The growth in assay [7] was 58.4%; in assay [8], 55.1%; in assay [9], 89.7%; in assay [10], 100%; in assay [11], 83.9%; in assay [12] it was 51.6%. Moreover, the growth in assay [13] is 72.7%; in assay [14], 71.1%; in assay [15], 104%; in assay [16], 61.1%; in assay [17], 59.1%; in [18], 91.7%. Also, the values for the growth in assay [19] and in [20] were 98.4% and 47.8%, respectively.
With `N#C/C(=C\c1ccc(-c2cccc(C(F)(F)F)c2)o1)c1nc(-c2ccco2)cs1`, the growth in [1] is 91.8%; in assay [2] it was 84.1%; in assay [3], 89.2%; in assay [4] it was 105%; in [5] it was 94.4%; in assay [6], 86.9%. The growth in assay [7] is 90%; in assay [8], 104%; in [9], 102%; in assay [10] it was 118%; in assay [11] it was 105%; in assay [12], 92.3%. The growth in assay [13] was 93.8%; in assay [14] it was 78.9%; in assay [15], 107%; in [16], 99.8%; in assay [17], 94.2%; in assay [18], 91.4%. Further, the growth was 105% in [19] and 97.8% in assay [20].
